Test results: PubChem BioAssay AID720554 (ICCB-Longwood Screening Facility, Harvard Medical School, 2013)
Screen size: about 12,000 compounds; about 45 (0.4%) were called active. Cut-off read from the data, not from the text of the source: active = inhibition mostly above about 83% (no sharp cut-off); inactive = mostly below about 52%. The sample as a whole holds a higher share of actives than the screen did.

Legend:
[1] = BmaI1 acyl-homoserine lactone synthase inhibition – biochemical, fluorescence intensity, with counterscreen (AID 720554); conditions: BmaI1 enzyme assay, measured here: counterscreen fluorescence % control, concentration not given here
[2] = test system: acyl-homoserine lactone synthase BmaI1 (Burkholderia mallei ATCC 23344); assay: as above; conditions: BmaI1 enzyme assay, stronger effect = higher value, concentration not given here

SMILES	inhibition [1]	inhibition [2]
Cc1ccccc1N1C(=O)C=CC1=O	4%	82% (active)
CN(C)Cc1ccccc1C#N	1%	-3.5% (inactive)
Cc1ccccc1-n1cc[nH]c1=S	4.5%	23.5% (inactive)
C[C@@H](C(=O)N1CCSC1=NCc1ccccc1)N1C(=O)C2CC=CCC2C1=O (stereo partly drawn)	4%	8.5% (inactive)
Cc1cc(C)n(-c2ccc(C(=O)OCC(=O)NCC3CCCO3)cc2)n1 (stereo not drawn)	9%	8% (inactive)
O=CN1CCN(C(=S)Nc2ccc(Cl)cc2Cl)CC1	9%	-3% (inactive)
CCCn1c(CCC(=O)N(C)c2ccccc2)nc2cc(S(=O)(=O)N3CCCC3)ccc21	-2.5%	37% (inactive)
CCOC(=O)C1CCN(Cn2c(=S)oc3ccc(S(=O)(=O)CC)cc32)CC1	-4%	5% (inactive)
O=C(CN1CCN(S(=O)(=O)Cc2ccccc2)CC1)Nc1ccc2[nH]c(=O)[nH]c2c1	15.5%	35.5% (inactive)
CCn1c(-c2ccccc2)c(C(=O)CN2CCN(C)CC2)c2ccccc21	2.5%	38% (inactive)
O=C(OC(c1ccccc1)c1ccccc1)c1ccncc1	14%	14% (inactive)
CCN(C(=O)C(C)Sc1nc(C)cs1)c1ccccc1 (stereo not drawn)	3.5%	14.5% (inactive)
O=C1NC(C(=O)O)Cc2ccccc21 (stereo not drawn)	9%	15% (inactive)
CC(C)(C)c1ccc(C(=O)NCCc2ccccn2)cc1	2%	5.5% (inactive)
O=C1N=c2ccccc2=C1c1sc(N2CCCCC2)nc1O	8.5%	91.5% (active)
COC(=O)C(C)Sc1ncnc2sc(C)c(C)c12 (stereo not drawn)	7%	13% (inactive)
O=C(COC(=O)/C=C/c1ccco1)Nc1cccc(C(F)(F)F)c1	-1%	0.5% (inactive)
Oc1ccc(/C=N/n2c(-c3ccco3)csc2=Nc2ccc(F)cc2F)c(O)c1	19%	34% (inactive)
O=C(CSc1nc2ccccc2c(=O)n1C1CCCC1)Nc1ccc2c(c1)OCCO2	6%	28% (inactive)
Ic1ccc(-c2ncc3ccccn23)cc1	11%	17.5% (inactive)
COC(=O)c1c(C)[nH]c(=O)[nH]c1=S	1.5%	-6.5% (inactive)
Cc1cc(C)nc(SC2=C(Nc3ccc(O)cc3)C(=O)N(Cc3ccccc3)C2=O)n1	26.5%	86.5% (active)
FC(F)Oc1ccc(NC(=S)NNc2ccc(Cl)nn2)cc1	28%	104% (active)

SMILES	inhibition [1]	inhibition [2]
COc1ccc2nc(NC(=O)c3ccco3)sc2c1	14.5%	19% (inactive)
Cc1ccc(C(=O)NCCN2C(=O)S/C(=C\c3ccc(F)cc3)C2=O)cc1NC(=O)c1ccco1	-9.5%	6.5% (inactive)
CC(C)Sc1nc2ccccc2n1CN1CCN(c2ccccn2)CC1	3%	9% (inactive)
Cc1cccc(OCc2nnc3n2-c2ccccc2SC3)c1	-6.5%	-1.5% (inactive)
COc1cc2c(cc1NC(=O)C(C)Sc1nncn1C)oc1ccccc12 (stereo not drawn)	-6.5%	16.5% (inactive)
FC(F)(F)c1cnc(NNC(=S)NCC2CCCO2)c(Cl)c1 (stereo not drawn)	-1%	51.5% (inactive)
CC(=O)Nc1cccc(C(=O)Nc2ccc(N3CCCCC3)cc2)c1	7%	83.5% (active)
Cc1cc(O)c(CN2CC=C(c3ccccc3)CC2)cc1C(C)C	-16%	-85.5% (active)
N#CC1=C(N)N(c2ccccc2)C(=O)C1	0%	-10.5% (inactive)
CN1/C(=C\C=N\NC(=O)c2cccnc2)C(C)(C)c2ccccc21	7%	43% (inactive)
Cc1ccc(Cl)cc1N1CCN(Cn2sc3ccccc3c2=O)CC1	8.5%	77% (inactive)
CCC(C)N=C1NC(=O)C(CC(=O)NCc2ccccc2)S1 (stereo not drawn)	8.5%	10.5% (inactive)
FC(F)Oc1ccc(NC(=S)NC2CCCC2)cc1	-10.5%	-12.5% (inactive)
Cn1cccc1C(=O)Nc1ccc2c(c1)nc1n2CCCCC1	27%	18% (inactive)
O=S(=O)(NNC1=NCCCCC1)c1ccccc1	28.5%	63.5% (inactive)
CC(=O)NCCc1ccc(-c2csc(N)n2)cc1	41%	24% (inactive)
COc1ccc(COc2ncnc3ccccc23)cc1F	1%	19.5% (inactive)
COC(=O)C1=NC=CN2CCS(=O)(=O)N=C12	9.5%	7% (inactive)
Cn1c(Cc2nnc3n2-c2ccccc2SC3)nc2ccccc21	-1%	28.5% (inactive)
COC(=O)COc1cc(NO)ccc1N=O	4.5%	88.5% (active)
Cc1cc(C(=O)Cn2cc(C(F)(F)F)ccc2=O)c(C)n1Cc1ccco1	1%	3% (inactive)
COc1cccc(N2C(=O)CC(n3nc(Nc4cccc(C)c4)sc3=S)C2=O)c1 (stereo not drawn)	27.5%	102% (active)
Cc1cc(C)nc(SC2=C(N3CCC(C)CC3)C(=O)N(Cc3ccccc3)C2=O)n1	4.5%	14% (inactive)

SMILES	inhibition [1]	inhibition [2]
CN=c1scc(-c2ccccc2)n1/N=C/c1ccsc1	-7%	6% (inactive)
Cc1ccc(Cn2c(=S)[nH]c3ccccc32)cc1	3%	97% (active)
Oc1c(C(c2cccnc2)N2CCCCC2)ccc2cccnc12 (stereo not drawn)	-53.5%	-20.5% (inactive)
CCn1c(CCC(=O)N2CCN(c3ccccn3)CC2)nc2cc(S(N)(=O)=O)ccc21	-0.5%	98% (active)
Cc1cc(C(=O)Cn2cnc3sccc3c2=O)c(C)n1C1CC1	8.5%	16.5% (inactive)
Cc1cc(C(=O)CN(Cc2ccco2)S(=O)(=O)/C=C/c2ccccc2)c(C)n1C	0.5%	2.5% (inactive)
COc1ccc(C(=O)Nc2nccs2)c(F)c1	6.5%	9.5% (inactive)
Cc1ccc(NNC(=S)NCC2CCCO2)c(C)c1 (stereo not drawn)	6.5%	10% (inactive)
CC1(C)CC(NCc2cc(Cl)c3c(c2)OCCCO3)CC(C)(C)N1	4.5%	10% (inactive)
COC(=O)c1ccc(C(c2cc3c(cc2O)OCO3)N2CCN(c3ccccc3)CC2)cc1 (stereo not drawn)	24%	83% (active)
CCn1c(C)nc2cc(C#N)ccc21	6%	8% (inactive)
O=C1Cc2ccccc2C(=O)N1	7%	99.5% (active)
Cc1ccc(-c2csc(NC(=O)C3(c4ccccc4)CC3)n2)s1	20%	20% (inactive)
O=Nc1c(O)[nH]c2c(C(F)(F)F)cccc12	11%	13% (inactive)
CC(=O)Nc1ccc(/C=N/n2cc(-c3ccccc3)[nH]c2=S)cc1	13.5%	90% (active)
S=C(c1ccc(-c2ccccc2)o1)N1CCN(c2ccccc2)CC1	13.5%	97.5% (active)
CCN(CC)c1ccc(N=CN2CCOCC2)cc1	-31%	53% (inactive)
CNC(=O)c1sc(CN2C(=O)c3ccccc3S2(=O)=O)nc1C	-7%	91% (active)
O=C(OCC1CCCCC1)c1n[nH]c2ccccc12	12.5%	30.5% (inactive)
Cc1ccc2nc(N3CCCC3)nc(-c3ccccc3)c2c1	2.5%	3% (inactive)
O=C(N/N=C/c1sc(N2CCCCC2)nc1-c1cccs1)c1ccccc1	-8.5%	17% (inactive)
CN(CC(=O)Nc1ccc(Cl)cc1)C(=O)c1ccc(OC(F)F)cc1	17%	13% (inactive)
Cc1csc(C(C#N)C(=O)CSc2ccc3c(c2)OCCO3)n1 (stereo not drawn)	0%	16% (inactive)

SMILES	inhibition [1]	inhibition [2]
O=C1CCc2ccccc2N1	-5%	-11% (inactive)
Oc1c(C(Nc2ccccn2)c2cccnc2)ccc2cccnc12 (stereo not drawn)	-15%	14% (inactive)
FC(F)n1c(=S)[nH]c2ccccc21	0.5%	13.5% (inactive)
CCOC(=O)c1c(N)sn(-c2ccccc2)c1=S	14.5%	17% (inactive)
O=C(O)CCN(Cc1ccccc1)S(=O)(=O)c1cccs1	1.5%	11% (inactive)
CC(Sc1nnnn1-c1ccc(O)cc1)C(=O)c1ccccc1 (stereo not drawn)	2.5%	8.5% (inactive)
CCn1c(CCC(=O)Nc2ccc(N3CCOCC3)cc2)nc2cc(S(=O)(=O)N(C)C)ccc21	-2.5%	21% (inactive)
COc1ccc(COC(=O)c2cc(O)c3ccccc3c2O)cc1F	19.5%	84.5% (active)
CC1Sc2ccc(C(=O)Oc3ccc4c(c3)OCO4)cc2NC1=O (stereo not drawn)	2%	35.5% (inactive)
Nc1nc2cc(S(=O)(=O)N3CCOCC3)ccc2o1	-5.5%	2.5% (inactive)
COc1ccc(N(C)S(=O)(=O)c2cccc(C(=O)Nc3ccc(N4CCN(C)CC4)cc3C)c2)cc1	11.5%	9% (inactive)
COc1cc(OC)c(OC)cc1CNC(=O)CCc1c(C)noc1C	0%	11% (inactive)
COc1ccc(C(=O)Nc2ccc(N3CCCCC3)cc2)cc1	-2%	22.5% (inactive)
CC1CC(C)CN(C(=O)c2cc3ccccc3oc2=O)C1 (stereo not drawn)	9%	8.5% (inactive)
S=c1[nH]c(-c2ccccc2)cn1/N=C/c1ccc2c(c1)OCCO2	41.5%	94% (inactive)
Cn1c(=S)[nH]c2ccccc21	5%	51.5% (inactive)
CNC(=O)NC(=O)C(C)N1CCc2ccccc2C1 (stereo not drawn)	-2.5%	2.5% (inactive)
COC(=O)COc1ccc2ccc(=O)oc2c1	-9.5%	-8% (inactive)
Cc1nc(N2CCCCC2)sc1C1Sc2ccccc2NC1=O (stereo not drawn)	-5%	-2.5% (inactive)
CC(C)(C)Cc1nc2ccccc2[nH]1	18%	20.5% (inactive)
